Reference: PubChem BioAssay
The source made the active and inactive calls. Unless noted, no rule for the calls is given here.

Key:
[1] = compound effects on lung adenocarcinoma cell viability – A549, calcein-AM fluorescence, 48 h, basal, profiling panel (AID 1162); conditions: higher = more signal; also: test concentration not given here
[2] = compound effects on differentiated 3T3-L1 adipocyte viability – cell-based, 3T3-L1 adipocytes, calcein-AM fluorescence, 48 h, basal, profiling panel (AID 1163); conditions: 3T3-L1 adipocytes viability, higher = more signal; also: test concentration not given here
[3] = compound effects on hepatocellular carcinoma cell viability – HepG2, calcein-AM fluorescence, 48 h, basal, profiling panel (AID 1164); conditions: higher = more signal; also: test concentration not given here
[4] = compound effects on multiple myeloma cell viability – MM1S, calcein-AM fluorescence, 48 h, basal, profiling panel (AID 1165); conditions: higher = more signal; also: test concentration not given here
[5] = calcein-AM signal in unstimulated myeloma cells – cell-based, calcein-AM fluorescence, 48 h, PK04 Diversity Set, profiling panel (AID 1166); conditions: RPMI8226 myeloma viability, higher = more signal;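 also: cells grown under basal conditions without added stimulus; test concentration not given here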
[6] = JC-1 mitochondrial signal, unstimulated HepG2 cells – cell-based, JC-1 fluorescence, 24 h, 100 nL compound, profiling panel (AID 1167); conditions: HepG2 mitochondrial potential, higher = more signal; also: test concentration not given here
[7] = JC-1 mitochondrial signal, unstimulated adipocytes – cell-based, JC-1 fluorescence, 3T3-L1 adipocytes, 24 h, 100 nL compound, profiling panel (AID 1168); conditions: JC-1 mitochondrial fluorescence, higher = more signal, called active from +8 up or from −8 down; also: test concentration not given here
[8] = JC-1 mitochondrial signal, unstimulated myeloma cells – cell-based, JC-1 fluorescence, RPMI8226, 24 h, 100 nL compound, profiling panel (AID 1169); conditions: JC-1 mitochondrial potential fluorescence, higher = more signal; also: test concentration not given here
[9] = JC-1 mitochondrial signal, unstimulated MM1S myeloma – cell-based, JC-1 fluorescence, 24 h, 100 nL compound, profiling panel (AID 1170); conditions: MM1S mitochondrial potential, higher = more signal; also: test concentration not given here
[10] = resazurin metabolic signal in A549 cells – cell-based, resazurin fluorescence, 24 h, PK04 Diversity Set, profiling panel (AID 1171); conditions: A549 viability, higher = more signal, called active from +8 up or from −8 down; also: test concentration not given here
[11] = resazurin metabolic signal in HepG2 cells – cell-based, resazurin fluorescence, 24 h, PK04 Diversity Set, profiling panel (AID 1172); conditions: HepG2 viability, higher = more signal; also: test concentration not given here
[12] = budding yeast growth changes without added modifier – OD600, strain BY4716, 24 h, basal condition, primary screen (AID 1173); conditions: S. cerevisiae BY4716 growth, OD600, 24 h; higher = more signal, called active from +8 up or from −8 down
[13] = viability profiling in MM1S myeloma cells – cell-based, resazurin fluorescence, basal, 24 h, PK04 Diversity Set, profiling panel (AID 1174); conditions: higher = more signal, called active from +8 up or from −8 down; also: test concentration not given here
[14] = target: Dihydroorotate dehydrogenase (quinone), mitochondrial (Plasmodium falciparum (isolate 3D7)) (UniProt Q08210); assay: inhibition of P. falciparum DHODH – biochemical, C-terminal His tag, absorbance 600 nm, primary screen (AID 1175); conditions: PfDHODH enzyme, DCIP absorbance 600 nm; higher = more signal, called active from +8 up or from −8 down;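 also: recombinant parasite enzyme with a five histidine tag at its C terminus; test concentration not given here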
Dihydroorotate dehydrogenase (quinone), mitochondrial (Plasmodium falciparum (isolate 3D7)), sequence (Q08210 whole entry, looked up): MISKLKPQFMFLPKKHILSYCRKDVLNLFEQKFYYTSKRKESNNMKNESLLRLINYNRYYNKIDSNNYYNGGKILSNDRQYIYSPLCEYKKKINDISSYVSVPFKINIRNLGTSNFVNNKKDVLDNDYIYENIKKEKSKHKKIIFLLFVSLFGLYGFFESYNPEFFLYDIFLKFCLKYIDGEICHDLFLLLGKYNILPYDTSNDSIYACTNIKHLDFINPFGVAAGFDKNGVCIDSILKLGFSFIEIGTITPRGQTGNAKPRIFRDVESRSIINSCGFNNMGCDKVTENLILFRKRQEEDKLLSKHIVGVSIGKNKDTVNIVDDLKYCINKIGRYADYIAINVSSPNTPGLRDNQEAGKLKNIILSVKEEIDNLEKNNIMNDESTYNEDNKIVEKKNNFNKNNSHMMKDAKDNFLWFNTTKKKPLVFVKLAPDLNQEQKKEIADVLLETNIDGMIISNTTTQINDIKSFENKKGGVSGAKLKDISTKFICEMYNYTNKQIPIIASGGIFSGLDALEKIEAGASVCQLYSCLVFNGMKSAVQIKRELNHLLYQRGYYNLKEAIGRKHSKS

[15] = inhibition of PAO1 biofilm formation – strain PAO1, LB-PBS medium, absorbance 600 nm, primary screen (AID 1176); also: test concentration not given here; conditions: P. aeruginosa PAO1 growth/biofilm, A600, 12 h; higher = more signal
[16] = growth modulation of vineyard yeast isolate – strain RM11-1a, OD600, basal, 24 h, primary screen (AID 1177);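 also: cultures grown under basal conditions with no added stressor; test concentration not given here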; conditions: S. cerevisiae RM11-1a growth, OD600, 24 h; higher = more signal, called active from +8 up or from −8 down
[17] = growth of efflux-deficient E. coli DRC39 – strain DRC39, OD650, 24 h, E. coli filamentation inducers, primary screen (AID 1178);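 also: growth measured as culture turbidity by optical density at 650 nm; test concentration not given here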; conditions: E. coli DRC39 acrAB, higher = more signal, called active from +8 up or from −8 down
[18] = growth of efflux-deficient E. coli DRC39 – strain DRC39, OD650, 48 h, E. coli filamentation inducers, primary screen (AID 1179);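 also: screen aims at cell division blockers that make cells filament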; conditions: E. coli DRC39 delta-acrAB growth, higher = more signal, called active from +8 up or from −8 down
[19] = viability profiling in RPMI8226 myeloma cells – cell-based, resazurin fluorescence, basal, 24 h, PK04 Diversity Set, profiling panel (AID 1180); conditions: higher = more signal;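 also: RPMI8826 multiple myeloma cell line at 5000 cells per well; test concentration not given here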
[20] = target: E3 ubiquitin-protein ligase XIAP (Homo sapiens) (UniProt P98170); assay: small molecules binding XIAP protein – biophysical, small-molecule microarray, fluorescence 635 nm, primary screen (AID 1181); conditions: higher = more signal;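 also: score merges 667 nm emission and signal to noise over triplicate slides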
E3 ubiquitin-protein ligase XIAP (Homo sapiens), sequence (P98170 whole entry, looked up): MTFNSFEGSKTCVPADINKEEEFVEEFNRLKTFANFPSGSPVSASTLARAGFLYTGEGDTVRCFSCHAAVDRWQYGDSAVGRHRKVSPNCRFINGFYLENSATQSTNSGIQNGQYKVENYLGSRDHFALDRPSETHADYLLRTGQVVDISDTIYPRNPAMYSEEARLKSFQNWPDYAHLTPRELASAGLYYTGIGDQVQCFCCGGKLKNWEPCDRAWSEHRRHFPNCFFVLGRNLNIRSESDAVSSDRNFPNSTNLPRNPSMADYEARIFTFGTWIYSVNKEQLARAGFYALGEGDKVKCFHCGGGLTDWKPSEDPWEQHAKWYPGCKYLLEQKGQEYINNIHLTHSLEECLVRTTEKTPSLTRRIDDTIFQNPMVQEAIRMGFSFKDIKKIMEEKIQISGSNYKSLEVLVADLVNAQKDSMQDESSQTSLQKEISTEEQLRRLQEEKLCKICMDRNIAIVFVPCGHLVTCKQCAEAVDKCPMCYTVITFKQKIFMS

| SMILES | z-score [1] | z-score [2] | z-score [3] | z-score [4] | z-score [5] | z-score [6] | z-score [7] | z-score [8] | z-score [9] | z-score [10] | z-score [11] | z-score [12] | z-score [13] | composite z-score [14] | z-score [15] | z-score [16] | z-score [17] | z-score [18] | z-score [19] | composite z-score [20] |
| --- | --- | --- | --- | --- | --- | --- | --- | --- | --- | --- | --- | --- | --- | --- | --- | --- | --- | --- | --- | --- |
| CC(=O)OC[C@H]1O[C@H](CC=NOCC[C@@H]2C=C[C@H](OC(C)=O)[C@@H](COC(C)=O)O2)C=C[C@@H]1OC(C)=O | -0.542 | -0.282 | -0.441 | 0.0077 | -0.786 | -0.314 | -0.267 (inactive) | 0.503 | 0.394 | 0.125 (inactive) | 0.149 | 0.0167 (inactive) | 0.0092 (inactive) | -0.0986 (inactive) | 0.229 (inactive) | 0.0282 (inactive) | 0.847 (inactive) | 0.66 (inactive) | 0.117 | 0.287 |
| CCN1C(=O)[C@H]2[C@H]3[C@H](O)[C@H](O)CC(=NO[C@@H](C)c4cc(-c5c(C)cc(C)cc5C)no4)[C@@H]3CC[C@H]2C1=O | 0.165 | 0.335 | -0.401 | -0.807 | -1.14 | -1.38 | -3.4 (inactive) | 0.473 | -0.176 | 0.296 (inactive) | 0.0416 | -2.13 (inactive) | -0.69 (inactive) | -0.126 (inactive) | 0.0646 (inactive) | 0.0564 (inactive) | 0.767 (inactive) | 0.596 (inactive) | -0.835 | -0.102 |
| C#CCCCON=C1C[C@@H](O)[C@@H](O)[C@@H]2[C@@H]3C(=O)N([C@@H](C)c4ccccc4)C(=O)[C@@H]3CC[C@@H]12 | 0.241 | -0.532 | -0.47 | -0.597 | -0.337 | -0.998 | -0.377 (inactive) | 0.462 | -0.968 | -0.378 (inactive) | -0.121 | 0.858 (inactive) | -0.521 (inactive) | 0.579 (inactive) | 0.237 (inactive) | 0.604 (inactive) | -0.612 (inactive) | -0.245 (inactive) | -0.245 | -0.124 |
| CC(=O)OC[C@H]1O[C@H](CC=NOC(C)CN2CCCCc3nc(C)c(C)cc32)C=C[C@@H]1OC(C)=O (stereo not given in full) | -0.348 | -1.19 | -0.276 | 0.0965 | -1.26 | -0.681 | -1.05 (inactive) | -0.31 | -0.182 | -0.146 (inactive) | 0.351 | 0.515 (inactive) | 0.535 (inactive) | -0.582 (inactive) | -0.266 (inactive) | 0.575 (inactive) | 0.132 (inactive) | -0.269 (inactive) | 0.46 | 0.23 |
| COC(=O)CC=C[C@@H](C)[C@@H](C=NOC(C)CN1CCCc2nc(C)c(C)cc21)NS(=O)(=O)c1ccc(C)cc1 (stereo not given in full) | 0.969 | -0.176 | 0.0666 | -1.08 | -0.427 | -0.486 | -0.774 (inactive) | 0.462 | -0.534 | -0.726 (inactive) | -0.566 | 0.21 (inactive) | -0.47 (inactive) | 0.899 (inactive) | 0.253 (inactive) | 0.253 (inactive) | 0.157 (inactive) | -0.0007 (inactive) | -1.32 | 0.222 |
| CO[C@@H]1[C@H](O)CO[C@H]1C=Cc1ccccc1 | 0.998 | 1.12 | -0.0866 | 0.018 | -0.664 | 0.161 | -0.267 (inactive) | 0.337 | 0.859 | -0.587 (inactive) | -1.01 | -1.05 (inactive) | 0.841 (inactive) | 0.295 (inactive) | -0.859 (inactive) | -0.113 (inactive) | -0.442 (inactive) | 0.207 (inactive) | 0.941 | -0.123 |
| COC(=O)CC=C[C@@H](C)[C@@H](C=NOC[C@@H](C)[C@H](OCc1ccccc1)C(C)C)NS(=O)(=O)c1ccc(C)cc1 | 0.0174 | 0.502 | -0.692 | -0.726 | -0.96 | -0.685 | -2.09 (inactive) | -0.129 | -0.00529 | 0.0101 (inactive) | -1 | -0.0668 (inactive) | -0.562 (inactive) | 1.07 (inactive) | -0.291 (inactive) | 0.391 (inactive) | -0.247 (inactive) | -1.18 (inactive) | 0.0833 | -0.0844 |
| C[C@@H]1CC[C@H]2C(=O)OC(CN3C(=O)c4ccccc4C3=O)CN2[C@H]1c1ccc(Br)cc1 (stereo not given in full) | 0.0752 | -0.0986 | 0.182 | 0.49 | 0.447 | 0.239 | -0.105 (inactive) | -0.911 | 1.67 | 0.705 (inactive) | 0.462 | -0.501 (inactive) | 0.668 (inactive) | 0.639 (inactive) | -0.27 (inactive) | 0.183 (inactive) | 0.786 (inactive) | 0.467 (inactive) | 0.685 | -0.0438 |
| COc1ccc(COC(=O)NN=C2C[C@@H](O)[C@@H](O)[C@@H]3[C@@H]4C(=O)N(C(C)(C)C)C(=O)[C@@H]4CC[C@@H]23)cc1 | 0.901 | 0.514 | -0.777 | 0.569 | -0.448 | -1.08 | -1.14 (inactive) | -0.379 | 0.34 | 0.259 (inactive) | -0.216 | -0.719 (inactive) | -0.181 (inactive) | -0.761 (inactive) | -0.225 (inactive) | -1.06 (inactive) | 0.237 (inactive) | 0.255 (inactive) | 0.156 | -0.252 |
